This is a sample that favours compounds with a hit; in the whole collection about 2.6% have one here.
PAFAH1B3 inh: inhibitors of human PAFAH1B3; Q15102; recombinant PAFAH1B3, FP-rhodamine probe, fluorescence polarization; inhibition, % at 3.39 µM; 0.28% of 340,000 active;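 active means inhibition above the screen-wide average of all tested compounds plus 3 SD, cut at about 25% in these data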;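 further: 0% = enzyme with DMSO only and 100% = wells lacking PAFAH1B3 protein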
pPAFAH FP inh: inhibitors of human plasma PAF acetylhydrolase (pPAFAH); Q13093; recombinant pPAFAH, FP-rhodamine probe fluorescence polarization; inhibition, % at 3.39 µM; 1.5% of 330,000 active; AID 463082;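 active means inhibition above the mean inhibition across the screen plus 3 SD, cut at about 25% in these data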;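 further: inhibitors block binding of the rhodamine activity-based probe so polarization drops; 0% = enzyme with DMSO and 100% = wells lacking pPAFAH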
PKA-R1A act: activates the PKA-R1A holoenzyme complex; P00514+P68181; PKA-R1A dissociation, Cy5-IP20 fluorescence polarization; scaled: DMSO 0%, 113 µM cGMP 100%; activation, % at 11.4 µM; 0.083% of 340,000 active; AID 504707;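 active means percent activation above the mean of all tested compounds plus 3 SD, cut at about 19% in these data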;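 further: higher means more PKAc released from R1A so a rise in polarization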
PKA-R2B activ: PKA-R2B complex activation; PKA-R2B holoenzyme dissociation, Cy5-IP20 fluorescence polarization; R2B truncated from residue 108, S112A mutant; 0% DMSO only, 100% 113 µM cGMP; activation, % at 11.4 µM; 0.079% of 340,000 active;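 active means activation above a cutoff set at the mean over all compounds plus 3 SD, cut at about 18% in these data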;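 further: higher means more holoenzyme dissociation and a rise in polarization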
Target sequence (P31323 whole entry, looked up, other chains not shown, the tested form may be a part): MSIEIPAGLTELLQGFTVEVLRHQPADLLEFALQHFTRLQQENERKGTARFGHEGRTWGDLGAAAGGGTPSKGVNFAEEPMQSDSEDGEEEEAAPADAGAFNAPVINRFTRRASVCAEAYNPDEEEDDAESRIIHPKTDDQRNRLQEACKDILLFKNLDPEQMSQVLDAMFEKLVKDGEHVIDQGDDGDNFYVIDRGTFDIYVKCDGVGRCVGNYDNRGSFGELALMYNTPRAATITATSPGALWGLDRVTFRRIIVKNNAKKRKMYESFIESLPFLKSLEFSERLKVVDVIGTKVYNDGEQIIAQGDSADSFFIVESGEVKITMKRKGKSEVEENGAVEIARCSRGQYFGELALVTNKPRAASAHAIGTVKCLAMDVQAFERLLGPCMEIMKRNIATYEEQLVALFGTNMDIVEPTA
PAFAH1B2 inh: PAFAH1B2 (human) inhibition; P68402; inhibition, % at 3.39 µM; AID 492953; recombinant PAFAH1B2, FP-rhodamine activity probe, fluorescence polarization; 1.2% of 340,000 active;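 active means inhibition above the mean of all tested compounds plus 3 SD, cut at about 24% in these data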;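 further: 0% = enzyme with DMSO and 100% = wells lacking PAFAH1B2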
Target sequence (P68402 whole entry, looked up): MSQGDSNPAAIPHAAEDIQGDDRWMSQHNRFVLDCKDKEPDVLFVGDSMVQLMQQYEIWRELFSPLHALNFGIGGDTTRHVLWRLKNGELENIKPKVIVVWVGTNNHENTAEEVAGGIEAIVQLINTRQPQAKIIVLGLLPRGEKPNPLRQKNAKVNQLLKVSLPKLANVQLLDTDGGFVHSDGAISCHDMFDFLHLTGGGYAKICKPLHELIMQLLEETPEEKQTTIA
PAFAH2 FP inh: PAFAH2 (human) inhibition. Q99487. recombinant PAFAH2, FP-rhodamine activity probe, fluorescence polarization. inhibition, % at 3.39 µM. 0.99% of 340,000 active;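 active means inhibition above the mean over all tested compounds plus 3 SD, cut at about 30% in these data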;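 further: inhibitors block probe labeling of enzyme so polarization drops; 0% = enzyme with DMSO and 100% = wells lacking PAFAH2 protein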
PAFAH2 FP conf: confirmation of human PAFAH2 inhibitors; shares compounds with PAFAH2 FP inh; AID 493030; 65% of 2,300 active; inhibition, % at 3.39 µM; recombinant PAFAH2, FP-rhodamine activity probe, fluorescence polarization;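 active means mean inhibition over three repeats above a set limit taken from the earlier primary screen, cut at about 30% in these data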;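 further: inhibitor blocks binding of rhodamine activity probe so polarization falls; 0% = enzyme with DMSO and 100% = wells lacking PAFAH2 protein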
* marks the source's active call; other numbers are inactive results; . = no result given.

SMILES | PAFAH1B3 inh | pPAFAH FP inh | PKA-R1A act | PKA-R2B activ | PAFAH1B2 inh | PAFAH2 FP inh | PAFAH2 FP conf
O=C(COC(=O)C1CC1)NC(=O)c1ccccc1 | 2 | 0 | 10 | 2 | 11 | 32* | 13
Cc1cc(C)c(NC(=O)COC(=O)C23CC4CC(CC(O)(C4)C2)C3)c(Cl)c1 | 5 | 18 | 3 | -4 | 6 | 47* | 34*
CCCCC1=NN2C(=N)CC(=O)N=C2S1 | 6 | 7 | -3 | 5 | 0 | 33* | 6
COC(=O)[C@H]1C[C@H](OC(=O)NCc2ccco2)[C@@]2(O)CN(S(=O)(=O)c3ccc(C)cc3)CC2[C@H]1C(=O)OC (some centres not stated) | . | . | -7 | 2 | . | . | .
O=C(ON=C1CCN(S(=O)(=O)c2ccccc2)CC1)c1cccc(Cl)c1 | 9 | 13 | -4 | -5 | 17 | 82* | 79*
CCC(C)c1ccccc1NC(=O)COC(=O)c1ccc(C)c(NC(=O)c2ccco2)c1 (configuration not stated) | 4 | 1 | -12 | 3 | -1 | 78* | 74*
Cc1ccc(S(=O)(=O)N2CC3(O)CN(C(=O)OC(C)C)N(C(=O)OC(C)C)CC3(OC(=O)NCc3ccco3)C2)cc1 (configuration not stated) | . | . | -11 | 5 | . | . | .
Nc1ccc(S(=O)(=O)Nc2cc(Cl)c(N)c(Cl)c2)cc1 | 6 | . | 17 | 9 | 0 | 2 | .
COc1cccc(C=Nc2cc(C(C)C)c(O)cc2C)c1O | 3 | . | -3 | -7 | -4 | 1 | .
CCOC(=O)C/C(C)=N/NC(=O)CNc1cccc(Cl)c1C | -1 | -2 | 3 | -4 | 3 | 72* | 63*
Oc1ccc2c(c1)OCC1(O)Cc3cc(O)c(O)cc3C21 (configuration not stated) | 11 | . | -8 | 3 | 13 | 34* | 12
O=C(O)c1cccc(N/N=C/C2=C(Cl)c3cc(Cl)ccc3SC2)c1 | 17 | . | 6 | -6 | 15 | 36* | 15
CC1(C)CC(=NOC(=O)c2ccccc2)CC(C)(C)N1O | 8 | 3 | -1 | 1 | 6 | 33* | 32*
O=[N+]([O-])c1cc2c(cc1C=Nc1ccccc1)OCO2 | 10 | 12 | 3 | -3 | 3 | 6 | .
O=C(C[C@@H]1C[C@@H]2c3cc(NC(=O)C4CCOCC4)ccc3O[C@@H]2[C@H](CO)O1)NCc1ccccn1 | . | . | 11 | -3 | . | . | .
COc1cc(NC(C)CCCN)c2nc(C)ccc2c1Oc1ccc(F)cc1 (configuration not stated) | . | . | -2 | -7 | . | . | .
COc1cccc(C2C(C(=O)c3cc4ccccc4o3)=C(O)C(=O)N2c2cc(C)on2)c1OC (configuration not stated) | 6 | 5 | -4 | -5 | 2 | 36* | 24
Cc1nc2cc(N3CCCCC3)c(NC(=O)c3ccncc3)cc2c(=O)n1Cc1ccc(Cl)cc1 | . | -2 | . | . | . | . | .
Cc1ccc(C(=O)OCC(=O)Nc2sc3c(c2C#N)CCCC3)cc1NC(=O)c1ccco1 | -25 | 21 | -6 | -9 | -3 | 13 | .
COc1ccc(Cl)cc1NC(=O)CC1CCCC1 | 1 | -2 | 2 | 6 | 4 | 6 | .
COc1ccccc1/C=C/C(=O)OCC(=O)NCc1ccco1 | 8 | 4 | 1 | 9 | 5 | 62* | 53*
O=C(NCCN1CCCCC1)c1ccc(Oc2cc(Cl)cc(Cl)c2)o1 | . | 6 | . | . | . | . | .
O=C(COC(=O)/C=C/c1ccc(F)cc1)NC1CCCCCC1 | 3 | 12 | 8 | 2 | 0 | 89* | 81*
Cc1ccccc1NC(=O)C1Cc2ccccc2C(=O)O1 (configuration not stated) | 13 | 11 | 2 | -4 | 4 | 36* | 30*
COc1ccc(Cl)cc1NC(=O)COC(=O)c1ccc(C)o1 | 2 | 4 | -7 | -12 | 6 | 15 | .
SMILES | PAFAH1B3 inh | pPAFAH FP inh | PKA-R1A act | PKA-R2B activ | PAFAH1B2 inh | PAFAH2 FP inh | PAFAH2 FP conf
COc1cccc(NC(=O)COC(=O)c2ccc(F)cc2F)c1 | 2 | 21 | -4 | -2 | 4 | 73* | 61*
CC1=NN(c2ccc(C(=O)O)cc2)C(=O)/C1=C/c1ccc(-c2ccccc2F)o1 | 15 | 5 | -4 | -2 | 5 | 10 | .
COc1cc(OC)cc(C(=O)NC2CC(C)(C)NC(C)(C)C2)c1 | 15 | -3 | -4 | -1 | 5 | 3 | .
N/C(Cc1ccc(Cl)cc1)=N\OC(=O)c1cccc2ccccc12 | 0 | 7 | 2 | -1 | -1 | 19 | .
Cc1sc2nc(-c3ccc(Br)cc3)oc(=O)c2c1C | 9 | -2 | -2 | 8 | 7 | 49* | 36*
O=C(CCC(NC(=O)OCc1ccccc1)C(=O)OCC(=O)N1CCCCC1)OCC(=O)N1CCCCC1 (configuration not stated) | 7 | 3 | 9 | 5 | 6 | 53* | 48*
COC(=O)c1ccc(/C=C/C(=O)OCC(=O)Nc2ncc(Cl)cc2Cl)cc1 | 4 | -3 | 3 | -2 | 6 | 29 | .
CC1Cc2ccccc2N1S(=O)(=O)c1cccc(C(=O)NC2CC2)c1 (configuration not stated) | -3 | 1 | 5 | -3 | 6 | 12 | .
Cc1ccc(S(=O)(=O)N(C)c2ccc(OC(=O)c3cccs3)cc2)cc1C | 11 | 12 | -5 | 3 | 1 | 34* | 25
CC(NC(=O)COC(=O)c1ccc(CO)cc1)C1CC2CCC1C2 (configuration not stated) | 2 | 1 | -3 | -9 | 2 | 68* | 64*
CC(C)CSC1=NSC2=NC(=O)/C(=C\c3coc4ccccc4c3=O)C(=N)N12 | 21 | 10 | 8 | -6 | 23 | 36* | 22
N#Cc1ccc(NC(=O)COC(=O)c2cccnc2Cl)cc1 | 0 | 8 | -5 | -3 | 6 | 43* | 36*
O=C(COC(=O)c1ccc(Br)cc1)NCc1ccc(F)cc1 | 10 | 20 | -3 | -23 | 0 | 42* | 27
Cc1nc2cc(N3CCN(C)CC3)c(NC(=O)Cc3ccccc3)cc2c(=O)n1Cc1ccccc1 | 6 | 6 | 7 | 0 | -3 | 42* | 27
Cc1cc(C)c(NS(=O)(=O)c2ccc3c(c2)oc(=O)n3C)c(C)c1 | . | . | 9 | 3 | . | . | .
CCOc1ccc(NC(=O)COC(=O)C2C3CC4OC(=O)C2C4C3)cc1 (configuration not stated) | 2 | -2 | -7 | 5 | 1 | 47* | 40*
Cc1cc(C)nc(SCCCNCc2ccccc2)n1 | 8 | 1 | -8 | 1 | -1 | 2 | .

Bioassay records: PubChem BioAssay, The Scripps Research Institute Molecular Screening Center
